Among the test systems are K-562 leukemia; MALME-3M melanoma; MDA-MB-231 breast; RXF 393 renal; SF-268 CNS; SF-295 CNS; SF-539 CNS; UACC-257 melanoma; M14 melanoma; HCT-15 colon; HT29 colon; SNB-75 CNS; SNB-19 CNS; U251 CNS; PC-3 prostate; SK-MEL-5 melanoma; UACC-62 melanoma; SK-MEL-28 melanoma; SK-MEL-2 melanoma; LOX IMVI melanoma.
What all share (test): NCI-60 one-dose screen, 48 h (100 = growth as untreated, 0 = no growth, -100 = all killed)
Conditions in all cases: 10 µM unless noted

About 83,000 compounds went through this panel and 20% of them were active in at least one assay; those are over-represented in the sample as a whole.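 Plates (96-well) were seeded with cells, treated with compound at one concentration, and incubated for 48 hours before percent growth was determined.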 A number with no mark means an inactive call. The source made the active and inactive calls. How the source made its calls: active means growth percent below 10; inactive means the rest.

Drawing on PubChem BioAssay (NCI), this text covers growth for eight compounds.

In the case of `O=C(Oc1ccc2ccc(=O)oc2c1)c1ccc(Cl)cc1`, the growth in the assay with K-562 leukemia was 115%; in the assay on MALME-3M melanoma, 102%; in the assay with MDA-MB-231 breast, 103%; with RXF 393 renal, 116%; in the assay with SF-268 CNS it was 106%; in the assay on SF-295 CNS, 101%. Moreover, the growth in the assay with SF-539 CNS is 101%; in the assay with UACC-257 melanoma it was 106%; in the assay with M14 melanoma, 107%; in the assay on HCT-15 colon it was 97.9%; in the assay with HT29 colon, 115%; in the assay with SNB-75 CNS it was 112%. Further, the growth in the assay on SNB-19 CNS was 93.2%; with U251 CNS it was 106%; with PC-3 prostate it was 103%; in the assay on SK-MEL-5 melanoma, 101%; in the assay on UACC-62 melanoma, 97.3%; in the assay with SK-MEL-28 melanoma it was 109%. Besides, the growth with SK-MEL-2 melanoma is 113%.

As for `Clc1ccc2c(NCCCN3CCOCC3)c3oc4ccc(Cl)cc4c3nc2c1`, the growth was 2.23% (active) in the assay on K-562 leukemia; 89.3% in the assay on MALME-3M melanoma; 50.3% in the assay with MDA-MB-231 breast; 22.2% with RXF 393 renal; 68.5% with SF-268 CNS; 35% in the assay on SF-295 CNS. The growth in the assay with SF-539 CNS was 41.7%; in the assay with UACC-257 melanoma, 102%; in the assay with M14 melanoma, 97.5%; with HCT-15 colon, 4.4% (active); in the assay with HT29 colon, 33.5%; in the assay on SNB-75 CNS, 79.6%. Moreover, the growth was 69.6% in the assay with SNB-19 CNS; 44.1% in the assay with U251 CNS; 60.8% in the assay with PC-3 prostate; 74.2% in the assay on SK-MEL-5 melanoma; -82.8% (active) with LOX IMVI melanoma; 80.4% in the assay on SK-MEL-28 melanoma. The growth in the assay on SK-MEL-2 melanoma was 122%.

On to `COc1cc(/C=C/C(=O)c2ccc(F)cc2)ccc1Oc1nc(NCCO)nc(N2CCOCC2)n1`, for which the growth in the assay on K-562 leukemia was 6.99% (active); in the assay with MALME-3M melanoma, 78.8%; in the assay on MDA-MB-231 breast, 86.7%; with RXF 393 renal, 108%; in the assay with SF-268 CNS it was 81%; in the assay on SF-295 CNS, 93.2%. The growth in the assay on SF-539 CNS was 88.2%; in the assay with UACC-257 melanoma, 98.3%; with M14 melanoma, 84%; with HCT-15 colon it was 39.2%; in the assay on HT29 colon it was 53.5%; with SNB-75 CNS it was 92.2%. The growth in the assay on SNB-19 CNS was 69.4%; with U251 CNS it was 44.1%; in the assay on PC-3 prostate, 70.8%; in the assay with SK-MEL-5 melanoma, 82.1%; with UACC-62 melanoma, 57.2%; with SK-MEL-28 melanoma, 91.3%. For the same compound, the growth in the assay with SK-MEL-2 melanoma was 93.9%.

In the case of `COC(=O)c1ccc(NC(=S)N2CCc3ccc([N+](=O)[O-])cc3C2)cc1O`, the growth with K-562 leukemia was 110%; with MALME-3M melanoma, 95.4%; in the assay on MDA-MB-231 breast, 94.5%; with RXF 393 renal, 110%; in the assay with SF-268 CNS, 103%; in the assay on SF-295 CNS, 102%. For the same compound, the growth in the assay with SF-539 CNS was 103%; in the assay on UACC-257 melanoma, 109%; in the assay with M14 melanoma it was 102%; in the assay with HCT-15 colon, 99.7%; with HT29 colon, 109%; in the assay on SNB-75 CNS, 112%. Also, the growth with SNB-19 CNS was 97.6%; in the assay with U251 CNS it was 111%; with PC-3 prostate it was 98.7%; with SK-MEL-5 melanoma it was 100%; in the assay on UACC-62 melanoma, 99.2%; in the assay with SK-MEL-28 melanoma it was 106%. Further, the growth in the assay on SK-MEL-2 melanoma was 122%.

As to `COc1cc(/C=C/C(=O)c2cc(OC)c(OC)c(OC)c2)ccc1OCc1ccc(F)cc1`, the growth with K-562 leukemia was 11.7%; in the assay on MALME-3M melanoma, 67.6%; in the assay on MDA-MB-231 breast, 46.8%; with RXF 393 renal, 77.7%; with SF-268 CNS, 58%; with SF-295 CNS, 54.7%. Further, the growth in the assay with SF-539 CNS was 9.22% (active); with UACC-257 melanoma, 79.8%; in the assay on M14 melanoma it was 71%; in the assay with HCT-15 colon it was 16%; in the assay with HT29 colon, 4.34% (active); with SNB-75 CNS, 8.67% (active). Further, the growth with SNB-19 CNS was 49.8%; with U251 CNS, 33.8%; in the assay on PC-3 prostate, 35%; in the assay on SK-MEL-5 melanoma, 58.7%; in the assay on UACC-62 melanoma, 43.9%; with SK-MEL-28 melanoma, 81.1%. Besides, the growth in the assay with SK-MEL-2 melanoma is 90%.

Consider `COC(=O)C(Cc1ccccc1)NS(=O)(=O)/N=C1\NC(=O)NC1=C(Cl)Cl` (configuration not stated), for which the growth in the assay with K-562 leukemia was 91.8%; in the assay on MALME-3M melanoma it was 94.8%; with MDA-MB-231 breast, 101%; in the assay on RXF 393 renal it was 119%; in the assay with SF-268 CNS, 82.9%; with SF-295 CNS it was 99.5%. Also, the growth with SF-539 CNS is 54%; in the assay on UACC-257 melanoma it was 91%; in the assay with M14 melanoma it was 92.9%; in the assay on HCT-15 colon, 99.5%; with HT29 colon it was 127%; in the assay with SNB-75 CNS, 106%. Moreover, the growth with SNB-19 CNS is 94.2%; in the assay on U251 CNS, 106%; in the assay on PC-3 prostate, 90%; in the assay with SK-MEL-5 melanoma it was 98.1%; in the assay with UACC-62 melanoma it was 78.8%; with SK-MEL-28 melanoma, 102%. In the assay on SK-MEL-2 melanoma, the growth is 60.3%.

Regarding `C=CCn1c(SCC(=O)c2ccccc2)nnc1-c1c[nH]c2ccccc12`, the growth in the assay with K-562 leukemia was 92.6%; in the assay on MALME-3M melanoma, 86.6%; with MDA-MB-231 breast, 88.8%; in the assay on RXF 393 renal, 102%; with SF-268 CNS, 102%; in the assay on SF-295 CNS, 96.2%. Moreover, the growth in the assay on SF-539 CNS was 97.3%; with UACC-257 melanoma it was 97.9%; in the assay with M14 melanoma, 97.7%; in the assay with HCT-15 colon, 96%; in the assay with HT29 colon, 112%; in the assay on SNB-75 CNS, 96.4%. Further, the growth with SNB-19 CNS was 98.3%; with U251 CNS, 107%; in the assay with PC-3 prostate, 89.1%; in the assay on SK-MEL-5 melanoma, 96.6%; with UACC-62 melanoma, 81.5%; in the assay on SK-MEL-28 melanoma it was 105%. Further, the growth in the assay on SK-MEL-2 melanoma is 105%.

As to `Cn1c(SCC(=O)Nc2ccc(-c3nc4ccc([N+](=O)[O-])cc4[nH]3)cc2)nc2ccccc2c1=O`, the growth in the assay on K-562 leukemia was 93.6%; in the assay with MALME-3M melanoma it was 87.3%; with MDA-MB-231 breast, 78.5%; with RXF 393 renal, 73.1%; with SF-268 CNS, 83.3%; in the assay with SF-295 CNS it was 77.1%. Further, the growth with SF-539 CNS is 78.1%; in the assay with UACC-257 melanoma it was 87.3%; in the assay on M14 melanoma, 96.3%; in the assay with HCT-15 colon, 78.2%; with HT29 colon it was 89.7%; in the assay with SNB-75 CNS, 93.2%. Moreover, the growth was 85.8% with SNB-19 CNS; 92% in the assay on U251 CNS; 68.7% in the assay on PC-3 prostate; 84.8% in the assay on SK-MEL-5 melanoma; 75% with UACC-62 melanoma; 79.4% in the assay with SK-MEL-28 melanoma. Besides, the growth with SK-MEL-2 melanoma was 90.7%.
